Shown is part of a subset that was picked to be rich in hits.
RE007 growth inh – qHTS Assay for Inhibitors of the HIV-1 protein Vpr | S. pombe RE007 Vpr strain, BacTiter-Glo ATP luminescence, 24 h | Potency, µM (series often up to 92.2 µM), hits mostly inhibitors | 360,000 tested, 0.21% active; active = well fitted falling curve with a large enough effect; inconclusive = small, poorly fitted or top-dose-only effect; inactive = no such curve, though single readings can be large or run the other way; note: nearly all actives have a fitted effect of over 50% in size
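Fission yeast strain RE007, carrying one chromosomally integrated HIV-1 vpr copy, was seeded at OD 0.01 in PMG+AL medium with 23 nL pinned compound. After 24 h at 30 °C and 99% humidity, viability was read by BacTiter-Glo luminescence.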
Tb PYK inh – qHTS of Trypanosoma Brucei Inhibitors; pyruvate kinase (Trypanosoma brucei), Q57TT1; Potency, µM (doses to about 76.8 µM), most hits filed as inhibitors; 410,000 tested, 0.12% active; TbPYK enzyme, Kinase-Glo Plus ATP luminescence, 45 min; note: nearly all actives have a fitted effect of over 50% in size
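Glycolytic pyruvate kinase of T. brucei was incubated with substrate, test compound and 130 uM ADP for 45 minutes at room temperature. Luminescent Kinase-Glo Plus signal was measured after 10 minutes.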
Giardia FBPA inh – qHTS Assay for Inhibitors of Fructose-1,6-bisphosphate Aldolase from Giardia Lamblia. A8B2U2. purified Giardia FBPA. Potency, µM (titrated, usually from 59.6 µM), usual class: inhibitors. 290,000 tested, 0.71% active. AID 2451, 2010; note: nearly all actives have a fitted effect of over 55% in size
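40 nM FBPA preincubated 10 min at RT with compound (up to 57.5 uM final), then substrate plus GAPDH/TPI/NAD/arsenate coupling and diaphorase/resazurin added. Fluorescence read after 20 min at RT, 525/598 nm.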
LmPK inh – qHTS Assay for Inhibitors of Leishmania Mexicana Pyruvate Kinase (LmPK). 290,000 tested, 0.37% active. Potency, µM (highest dose often 57.5 µM), hits mostly inhibitors. purified LmPK, Kinase-Glo ATP luminescence, 1 h. Q27686
Target sequence (Q27686 whole entry, looked up): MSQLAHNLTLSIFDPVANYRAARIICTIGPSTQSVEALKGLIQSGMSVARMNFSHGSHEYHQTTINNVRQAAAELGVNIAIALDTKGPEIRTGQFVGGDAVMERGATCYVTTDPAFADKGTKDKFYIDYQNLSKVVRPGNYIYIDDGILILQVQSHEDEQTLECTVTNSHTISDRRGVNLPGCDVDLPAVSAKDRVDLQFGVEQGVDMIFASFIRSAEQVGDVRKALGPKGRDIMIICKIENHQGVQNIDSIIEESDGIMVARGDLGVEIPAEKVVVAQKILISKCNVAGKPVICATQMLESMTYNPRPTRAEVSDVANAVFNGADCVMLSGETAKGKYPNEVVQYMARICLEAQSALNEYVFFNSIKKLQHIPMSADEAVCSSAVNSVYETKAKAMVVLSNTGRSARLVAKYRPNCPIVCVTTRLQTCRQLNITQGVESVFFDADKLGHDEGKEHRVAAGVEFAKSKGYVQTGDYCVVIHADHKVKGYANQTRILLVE
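Kinase-Glo luminescence read after 1 h RT reaction of 0.1 nM LmPK with 0.5 mM PEP and 0.1 mM ADP. Activity scaled between uninhibited and enzyme-free controls.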
CHX counter – Cycloheximide Counterscreen for Small Molecule Inhibitors of Shiga Toxin; AID 2314, 2010; max response, %; 300,000 tested, 12% active; cell reporter, cycloheximide protein synthesis inhibition counterscreen; in the data active = max response mostly above about 13%, no sharp cut-off; inactive = mostly below about 14%; note: read at 38.3 µM for the half of the compounds with a filed dose
Shiga toxin inh – A qHTS for Small Molecule Inhibitors of Shiga Toxin. Vero cells, Shiga toxin protein synthesis inhibition reporter. inhibition, % at 38.7 µM. 290,000 tested, 9.2% active; in the data active = inhibition mostly above about 28%, no sharp cut-off; inactive = mostly below about 43%
Hits are given with their value; - = inactive; ? = inconclusive; . = no result shown; [ ] = dose if it differs, or a comment. Unless noted, calls come from the whole dose curve; as a rule, active = well fitted curve in the direction sought with a large enough effect; inconclusive = small, poorly fitted or top-dose-only effect, or another doubt; inactive = no such curve, though single readings can be large; an effect the other way counts as inactive or inconclusive.

SMILES	RE007 growth inh	Tb PYK inh	Giardia FBPA inh	LmPK inh	CHX counter	Shiga toxin inh
N#CCCCSc1ncccc1-c1nc2ccccc2[nH]1	-	-	-	-	28	-
CCOc1ccccc1CNC(=O)c1oc2c(c1C)-c1[nH]ncc1CC2	.	-	.	.	.	.
CCc1ccccc1NC1Nc2cc(C)nn2S1 (centres undefined)	-	-	-	-	-	-
COc1ccc2nc(NC(=O)c3ccc(NC(=O)C4CCCO4)cc3)sc2c1 (centres undefined)	-	-	-	-	19	-
CCOc1ccc(/C=C/c2nc(C#N)c(NC(C)c3ccccc3)o2)cc1 (centres undefined)	.	-	.	.	.	.
COc1cc(C(=O)Nc2c(C(=O)Nc3ccccc3F)oc3ccccc23)cc(OC)c1OC	.	-	.	.	.	.
COc1cccc2sc3cc(C#Cc4ccccn4)ccc3c(=O)c12	-	-	.	.	.	.
Cc1nc(-c2ccc3c(c2)OCCCO3)cs1	-	-	-	-	45	87
CCOc1cc(NC(=O)c2ccco2)c(OCC)cc1NC(=O)c1ccco1	-	-	.	-	-	-
O=C(NCc1ccccn1)c1ccc(Cl)cc1Cl	-	-	-	-	28	51
O=C1CC(N2CCSCC2)C(=O)N1c1ccc(Br)cc1 (centres undefined)	?	-	-	-	-	-
CN(C)S(=O)(=O)c1cccc(NC(=O)Cn2cc(C(F)(F)F)cc(Cl)c2=O)c1	-	-	-	-	-	71
O=[N+]([O-])c1cccc2ccc(/C=C/c3ccc(C(F)(F)F)cc3)nc12	-	-	-	-	20.5	-
NC(=O)N/N=C/c1ccc(-c2cccc(C(F)(F)F)c2)o1	-	-	-	-	-	38
O=C(Nc1ccc([N+](=O)[O-])cc1)N1CCCCCC1	-	-	-	-	41	50
COc1cc(OC)c(NC(=O)CN2C(=O)CCn3nc(-c4cccn4C)cc32)cc1Cl	.	-	.	.	.	.
Cc1ccc(C(=O)NCCSC(C)(C)C)cc1[N+](=O)[O-]	-	-	-	-	54	95
Cc1ccc(CNc2cccnc2)cc1	-	-	-	-	43	38
COc1ccc(NC(=O)CC(c2ccco2)C(C)C)cc1 (centres undefined)	-	-	-	-	21	-
CCC(COC)NC(=O)c1ccc(OC)c(OC2CCN(C(C)=O)CC2)c1 (centres undefined)	-	-	-	-	-	-
N#C/C(=C\c1ccc(N2CCCCC2)o1)C(=O)Nc1cccc(Br)c1	-	-	-	-	58	106
CCS(=O)(=O)N1CCC(C(=O)Nc2ccc3c(c2)CCC3)CC1	-	-	.	-	-	-
O=C(Cc1ccc(Cl)cc1)Nc1ccc(N2CCCC2)cc1	-	-	-	-	-	-
Cc1ccc(S(=O)(=O)N/N=C/c2cccs2)cc1	-	-	-	-[11.5 µM]	-	-
O=C(Nc1ccon1)c1ccc(Br)s1	-	-	-	-	25	57
SMILES	RE007 growth inh	Tb PYK inh	Giardia FBPA inh	LmPK inh	CHX counter	Shiga toxin inh
CCOC(=O)c1sc(N)c(C(=O)Nc2ccccc2)c1C	-	?	?	-	27	46
CC12CCC(=O)N1C(C(=O)Nc1nnc(SCc3ccccc3F)s1)CS2 (centres undefined)	-	-	.	?	20	56
Cc1noc(C)c1C(=O)NCCc1c(C)[nH]c2ccccc12	-	-	-	-	-	-
COc1ccccc1/C=C1\Cc2ccccc2C1=O	-	-	-	-	32	51
CCOC(=O)c1ccc(NC(=O)Cc2ccc(-n3c(CC)nc4cccnc43)cc2)cc1	.	-[15.4 µM]	.	.	.	.
Cc1cc(/C=c2/sc3nc4ccccc4n3c2=O)c(C)n1-c1ccccn1	-	-	-	-	67	-
Cc1onc(-c2ccccc2)c1C(=O)Nc1nc2c(s1)C(=O)CC(C)(C)C2	-	-	.	-	-	-
O=C1/C(=C\c2ccc(O)c(O)c2)N=C2CCCCCN12	-	-	?	-	17.2	105.7
O=C(/C=C/c1cn(CC(O)CN2CCCCCC2)c2ccccc12)c1ccccc1 (centres undefined)	.	-	.	.	.	.
Cc1cccc(OCCn2c(-c3ccco3)nc3ccccc32)c1	-	-	.	-	26	-
COc1ccc(-n2nc(C(=O)NCCc3ccc(OC)c(OC)c3)c3c4ccccc4n(C)c3c2=O)cc1	.	-	.	.	-	-
O=C(Nc1ccc(-c2nc3cccnc3s2)cc1)C1CCCO1 (centres undefined)	-	?	-	14µM	-	-
CN(CCCS(=O)(=O)[O-])c1ccc(/C=C/c2ccc3ccccc3[n+]2C)cc1	-	-	-	-	-	-
CCc1ccc(CNC(=O)C2Cc3cc(S(=O)(=O)N4CCCCCC4)ccc3N2C(C)=O)cc1 (centres undefined)	.	-	.	.	.	.
O=C(c1noc2c1CCCCC2)N1CCN(c2cccc(Cl)c2)CC1	.	-	.	.	.	.
COc1ccc(C=CC(=O)c2cc(O)ccc2O)cc1	-	-	.	.	.	.
Cc1ccc(C)c(NC(=O)Cn2cc(C(=O)C3CCCCC3)c3ccccc32)c1	.	-	.	.	.	.
Cc1cccn2c(=O)c3cc(C(=O)NC4CCCC4)sc3nc12	-	-	.	-	18.6	-
NC(=O)c1ccc(NC(=O)CCc2nc3ccccc3s2)cc1	-	-	-	-	12	-
CN1C(=O)C(=Cc2coc3ccccc3c2=O)C(=O)N(C)C1=O	-	?	-	-	20	-
CCC(C)OC(=O)c1[nH]c2c(c1C)C(=O)CC(c1ccc(N(C)C)cc1)C2 (centres undefined)	-	-	-	-	41	57
O=C(NCc1ccco1)Nc1ccc(Br)cc1Cl	-	-	-	-	48.0	87.2
CC(CC(=O)OCC(=O)Nc1ccc2[nH]c(=O)[nH]c2c1)c1ccccc1 (centres undefined)	-	-	.	.	.	.
COc1ccc(CNC(=O)Cn2c(SCC(=O)N(C)c3ccccc3)nc3ccccc32)cc1	.	-	.	.	.	.
CN1CCN(c2cc(-c3ccoc3)ncn2)CC1	.	.	-	.	.	.
SMILES	RE007 growth inh	Tb PYK inh	Giardia FBPA inh	LmPK inh	CHX counter	Shiga toxin inh
CC(=O)c1ccc(NC(=O)CN2CCCCCC2)cc1	-	-	-	-	-	-
COC(=O)N1N=C(c2ccc(Br)cc2)CC1(O)C(F)(F)F (centres undefined)	-	-	-	-	47	40
Cc1c2cnn(-c3ccccc3)c(=O)c2c(C)n1CCCC(=O)Nc1ccc(F)cc1F	.	-	.	.	.	.
O=C(Nc1cccc(-c2nnc(-c3ccccc3)o2)c1)c1ccco1	-	-	-	-	-	-
CCOc1ccc2nc(NC(=O)CSc3nnnn3C3CCCCC3)sc2c1	-	-	-	-	30	50
COc1ccc(-c2ccc(=O)n(Cc3ccccc3)n2)cc1	-	-	-	-	21	28
CC(OC(=O)CCc1nc2ccccc2c(=O)[nH]1)C(=O)Nc1cccc(C(F)(F)F)c1 (centres undefined)	-	-	.	.	.	.
COC1CCCN(C(=O)c2ccc3nc(Cc4cccc(Cl)c4)oc3c2)C1 (centres undefined)	-	-	.	-	-	49
